# Hit rate of the full screen: of about 47,000 compounds, about 1,400 (3%) were called active. This excerpt belongs to a sample that is enriched for actives. Unmarked numbers belong to inactive results. No stated cut-off is given here; in the data, active means inhibition above about 30%; inactive means the rest.
# Target: Ubiquitin carboxyl-terminal hydrolase 28 (Homo sapiens) (UniProt Q96RU2)
# Assay: inhibitors of human USP28 deubiquitinase (AID 1645857)
# Conditions: purified USP28, Ub-rhodamine cleavage fluorescence, 30 min; at 25 µM; stronger effect = higher value
# Chain of Ubiquitin carboxyl-terminal hydrolase 28 (Homo sapiens) (Q96RU2 whole entry, looked up): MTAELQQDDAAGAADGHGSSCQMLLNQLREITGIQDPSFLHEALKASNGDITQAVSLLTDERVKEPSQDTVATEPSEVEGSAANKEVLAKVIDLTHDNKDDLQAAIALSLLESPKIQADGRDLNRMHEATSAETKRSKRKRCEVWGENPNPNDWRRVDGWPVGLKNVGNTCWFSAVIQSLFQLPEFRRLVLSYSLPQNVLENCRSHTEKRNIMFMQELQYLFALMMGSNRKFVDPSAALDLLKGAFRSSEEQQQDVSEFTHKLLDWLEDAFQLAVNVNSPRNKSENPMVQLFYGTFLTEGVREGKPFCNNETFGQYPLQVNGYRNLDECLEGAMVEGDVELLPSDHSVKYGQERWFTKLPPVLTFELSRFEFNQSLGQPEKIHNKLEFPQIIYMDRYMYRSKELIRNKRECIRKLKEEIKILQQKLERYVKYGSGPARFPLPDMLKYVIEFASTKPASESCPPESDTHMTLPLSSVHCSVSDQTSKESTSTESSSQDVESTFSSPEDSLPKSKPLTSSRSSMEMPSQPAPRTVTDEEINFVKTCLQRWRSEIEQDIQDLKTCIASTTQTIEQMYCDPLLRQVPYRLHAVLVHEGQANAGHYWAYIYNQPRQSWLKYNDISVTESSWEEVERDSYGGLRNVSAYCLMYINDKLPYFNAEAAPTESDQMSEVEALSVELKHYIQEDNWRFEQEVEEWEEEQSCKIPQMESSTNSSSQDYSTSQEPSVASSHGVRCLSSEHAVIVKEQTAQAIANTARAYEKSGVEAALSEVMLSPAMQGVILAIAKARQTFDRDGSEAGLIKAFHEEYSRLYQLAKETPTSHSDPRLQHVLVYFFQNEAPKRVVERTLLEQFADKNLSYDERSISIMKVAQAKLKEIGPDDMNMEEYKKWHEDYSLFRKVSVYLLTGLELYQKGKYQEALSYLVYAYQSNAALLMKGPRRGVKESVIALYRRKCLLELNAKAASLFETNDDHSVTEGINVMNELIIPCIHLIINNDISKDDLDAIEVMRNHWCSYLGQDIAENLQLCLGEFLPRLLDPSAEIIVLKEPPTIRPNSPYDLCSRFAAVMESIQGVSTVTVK
row,SMILES,inhibition
1,Cc1ccc(NC(=O)C2CCN(S(=O)(=O)c3cnc[nH]3)CC2)cc1Cl,39% (active)
2,Cc1cc(C)c(-c2nnc(NC(=O)c3ccc(-c4ccccc4)cc3)s2)c(C)c1,-5.98%
3,Clc1ccc(C[n+]2cc(-c3ccc(Cl)cc3)n3c2CCC3)cc1,54.6% (active)
4,O=C(Cn1cccc(-c2nc(-c3ccccc3)no2)c1=O)Nc1ccccc1F,6.71%
5,CC(C)NC(=O)c1csc(-c2ccc(N3CCCC3)nc2)n1,-10%
6,CCOc1ccc(Nc2nc(O)c(CC(=O)Nc3cccc(C)c3)s2)cc1,27.4%
7,CCOc1cccc(C(=O)N2CCC(c3nc4ccccc4o3)CC2)c1,-7.65%
8,Cc1ccc(-n2cc(-c3noc(C(=O)Nc4ccc(F)cc4C)n3)nn2)cc1,13.4%
9,O=C(CCc1nnc2ccc(N3CCOCC3)nn12)N1CCC(Cc2ccccc2)CC1,3.03%
10,Cn1cc(CCNC(=O)c2cc3ccccc3[nH]2)c2cccnc21,63.9% (active)
11,O=C(COc1ccccc1)Nc1cnc(-c2cccc(Cl)c2)nc1,0.526%
12,Cc1cccc(NC(=O)c2ccc(N3CCC(C)CC3)c([N+](=O)[O-])c2)c1C,-2.68%
13,O=C(Cn1cc(C(F)(F)F)ccc1=O)Nc1ccc2c(c1)OCCO2,15.1%
14,CC(Nc1nc2ccccc2nc1NS(=O)(=O)c1cc(Cl)ccc1Cl)c1ccccc1 (centres undefined),-235%
15,O=c1[nH]oc(O)c1-c1ncc(C(F)(F)F)cc1Cl,8.59%
16,CC(=O)N1CCc2cc(S(=O)(=O)NCC(=O)NCc3ccc4c(c3)OCO4)ccc21,-1.7%
17,Cc1ccc(C)c(CSc2nc(-c3ccco3)nc3c2c(=O)n(C)c(=O)n3C)c1,-10.3%
18,CC1CCN(c2nc(F)c3c(c2F)S(=O)(=O)CCN3Cc2cccnc2)CC1,-20.5%
19,Cc1cccc(NC(=O)Nc2ccc3c(c2)N(S(=O)(=O)c2ccccc2)CC3)c1C,-0.657%
20,COc1ccc(CNC(=O)c2[nH]nc3c2CCc2ccccc2-3)cc1,30.6% (active)
21,CC1CCN(S(=O)(=O)N2CCCC(C(=O)Nc3ccccc3Cl)C2)CC1 (centres undefined),-2.94%
22,CCc1ccc(NC(=O)CSc2nnc(-c3cnccn3)n2Cc2ccco2)cc1,-5.3%
23,COc1ccccc1NC(=O)C1=C(C)Nc2ncnn2C1c1ccc(C)o1 (centres undefined),1.41%
24,CCOc1ccccc1OC(=O)c1cc(-c2cc(OC)c(OC)c(OC)c2)nc2ccccc12,-10%
25,CCc1ccccc1NC(=O)N1CCCC1c1ccnn1CC (centres undefined),12.8%

row,SMILES,inhibition
1,Clc1ccc(C2NC3=NCN(Cc4ccco4)CN3c3nc4ccccc4n32)cc1 (centres undefined),32.7% (active)
2,COC(=O)c1ccc(C2c3[nH]c4ccccc4c3C[C@H]3C(=O)N(CC4CCCO4)CC(=O)N23)cc1 (some centres undefined),-2.7%
3,Cc1c(-c2nn3c(-c4ccco4)nnc3s2)cccc1[N+](=O)[O-],33.6% (active)
4,O=C(NCC(c1cccnc1)N1CCc2ccccc2C1)c1cccc(F)c1 (centres undefined),-8.37%
5,Cc1ccc(Nc2nc(O)c(CC(=O)Nc3ccc(C(C)C)cc3)s2)cc1C,-1.13%
6,CC(=O)C[n+]1cc(-c2ccc(C)cc2)n2c1CCC2,-0.406%
7,O=C1COC2(CCN(c3ncccn3)CC2)CN1Cc1cccc(F)c1,-14.6%
8,CCOC(=O)c1ccc(NC(=O)CSc2nnc(CNC(=O)c3ccc(OC)cc3)n2C)cc1,-5.59%
9,Cc1ccc(NS(=O)(=O)c2cc3n(c2)CCN(C)C3=O)cc1,-5.99%
10,COc1ccccc1CNC(=O)c1c(O)c2cccnc2n(-c2ccccc2)c1=O,-16.9%
11,N#Cc1ccc(C(=O)N2CCC(c3nc(-c4ccccc4)no3)CC2)cc1,3.9%
12,Cc1cc(NC(=O)COC(=O)c2cccc(C)c2O)ccc1Br,5.74%
13,c1coc(CNc2nc(Nc3cccc4ccccc34)nc3ccccc23)c1,43.7% (active)
14,CCN(C(=O)CSc1nnc(-c2ccoc2C)o1)c1ccccc1,6.53%
15,Cn1c(CCNC(=O)c2ccc(C(C)(C)C)cc2)nc2cccnc21,-229%
16,COc1ccccc1-c1ccc2nnc(SCC(=O)Nc3ccc4c(c3)OCCO4)n2n1,3.38%
17,COc1ccccc1NC(=O)Nc1ccc(CCc2nc3ccccc3[nH]2)cc1,-8.19%
18,O=C(CCc1csc(NC(=O)c2ccc(=O)[nH]c2)n1)NCCc1c[nH]c2ccccc12,-13.5%
19,O=S(=O)(Nc1ccc(Cc2ccncc2)cc1)c1ccc2c(c1)OCCO2,9.83%
20,O=c1c2c(ncn2C2CCCC2)n(Cc2ccccc2)c(=O)n1Cc1ccccc1,6.37%
21,CS(=O)(=O)N1CCC2(CC1)CN(C(=O)c1ccc3[nH]ccc3c1)Cc1ccccc1O2,7.47%
22,COc1cccc(-c2noc(CN3CCCC3c3cc(OC)ccc3OC)n2)c1 (centres undefined),-19.5%
23,Cc1ccc(C(=O)Nc2nccnc2C(=O)NCc2ccc3c(c2)OCO3)cc1,-7.28%
24,O=C(c1ccc2cc[nH]c2c1)N1CCCC2(COCCN(CC3CC3)C2)C1 (centres undefined),-13.8%
25,CCN1C[C@H]2C3(CCN(S(=O)(=O)c4ccccc4)CC3)CC[C@@]2(C(=O)NC)C1,0.022%

row,SMILES,inhibition
1,CC1CCC/C=C/C=C/C(=O)CC(O)C/C=C\C=C\C(O)C/C=C/C=C\C(=O)O1 (centres undefined),2.22%
2,CCN1C(=O)CCc2cc(NC(=O)Cc3ccc(OC)c(Cl)c3)ccc21,2.71%
3,COc1ccc(NC(=O)C2=C(C)Nc3ncnn3C2c2cccc(OCc3ccc(F)cc3)c2)c(OC)c1 (centres undefined),46.2% (active)
4,CSc1nc2c(c(Nc3ccc(C(C)=O)cc3)n1)CCC2,53.2% (active)
5,CN1CCc2onc(-c3cccc(CN)c3)c2C1=O,11.5%
6,COc1cc(N2CC[C@@H]3[C@@H](CO[C@H]3CNC(=O)C3CC3)C2)ncn1,5.25%
7,COc1cc(Cn2cnc3c([nH]c4ccc(Br)cc43)c2=O)cc(OC)c1,43.8% (active)
8,Cc1cc(C(=O)CSc2nnc(-c3ccc(F)cc3)n2C)c(C)n1C,-21.9%
9,COc1ccc(S(=O)(=O)c2cnc3cc(OC)c(OC)cc3c2N2CCOCC2)cc1,3.3%
10,CC(C)C(=O)Nc1nc2ccc(CCC(=O)Nc3ccc(F)cc3)cc2s1,-0.104%
11,Cc1cc(-c2nnc(SCC(=O)Nc3ccc(Br)c(C)c3)n2N)n[nH]1,38.4% (active)
12,CCCCNC(=O)Cc1csc(COc2ccc(C)cc2)n1,2.41%
13,CNc1nc2c(c(=O)n1C)CN(C(=O)Nc1ccccc1Oc1ccccc1)CC2,14.2%
14,O=CNC1CC2(CCCCC2)Oc2ccccc21 (centres undefined),-1.81%
15,CC1CCN(S(=O)(=O)N2CCCC(C(=O)NC3CCN(Cc4ccccc4)CC3)C2)CC1 (centres undefined),-8.49%
16,Cn1ccc(C(=O)NCc2cnc(C3CCCCO3)nc2)n1 (centres undefined),6.1%
17,C=C1Nc2ccccc2C(=O)N1c1cccc(NC(=O)Cc2ccc(F)cc2)c1,2.69%
18,Cn1cc(CCNC(=O)Nc2cc(F)ccc2F)c2cccnc21,44.1% (active)
19,Cc1cc(C(F)(F)F)n2nc(C3CCN(C(=O)c4cc5ccccc5s4)C3)cc2n1 (centres undefined),17.6%
20,O=C1NC2(CCCc3ccccc32)C(=O)N1Cc1csc(-c2ccc(Cl)cc2)n1 (centres undefined),2.68%
21,CCCOc1ccc(NC(=O)c2ccc(Br)cc2)c2cccnc12,-10.2%
22,COc1ccc(CNC(=O)c2cccc3cccnc23)cc1,4.72%
23,Cn1c(SCc2ccc(Cl)cc2)nnc1-c1ccc2c(c1)OCCO2,41% (active)
24,CCCc1cc(=O)[nH]c(N2CCN(c3ccc(Cl)cc3)CC2)n1,0.253%
25,Cn1c(N2CCN(C(=O)c3cccc(Cl)c3)CC2)cc(=O)n(C)c1=O,-5.96%

row,SMILES,inhibition
1,Cn1ccc(NC(=O)CN2[C@H](Cc3ccccc3)C[C@]3(C)NC(=O)CCC[C@H]23)n1,-3.27%
2,COc1ccccc1C(=O)Nc1cccc(Oc2ccccc2)c1,19.6%
3,O=C(CCN1C(=O)c2cccnc2Sc2ccccc21)Nc1cc(F)ccc1F,11%
4,Cc1ccc(Cl)cc1NC(=O)N1CCc2nc(N3CCCCC3)ncc2C1,-54.3%
5,COc1cccc(C2c3[nH]c4ccccc4c3C[C@@H]3C(=O)N(CCCn4ccnc4)CC(=O)N23)c1 (some centres undefined),-0.857%
6,Cc1cc(C)n2c(SCC(=O)Nc3cc(C(C)(C)C)nn3-c3ccccc3)nnc2n1,6.69%
7,COc1ccc(N(CC(=O)N2CCc3ccccc32)S(=O)(=O)c2ccccc2)cc1,-2%
8,Cc1nc(SCC#N)c2oc3ccccc3c2n1,-1.32%
9,C=C1CCC2[C@](C)(CCC[C@]2(C)C(=O)OC)[C@H]1CCc1ccoc1/C=C/C(=O)O (some centres undefined),48% (active)
10,CC(=O)Nc1cccnc1-c1ccc(C(=O)Nc2ccc(C)c(C)c2)cc1,37.1% (active)
11,O=S(=O)(c1ccc(Cl)cc1)N1CCc2nc[nH]c2C1,-11.8%
12,CN(C)C(=O)CN1CCC2(CC1)CN(Cc1ccccn1)C(=O)CO2,8.76%
13,NCCCC(=O)N1CCC2(CC1)C(=O)NCN2C(=O)Cc1ccccc1,-0.0141%
14,CCCCCCSc1ncnc2c1sc1nc(-c3ccccc3)c3c(c12)CC(C)(C)OC3,-0.572%
15,O=C(Cc1ccc(F)cc1)Nc1ccccc1Cc1ccccc1,11.8%
16,COc1ccccc1Nc1ncnc2oc(C)c(C)c12,-18.5%
17,Clc1cc2nc(N3CCN(c4ccccn4)CC3)c3nncn3c2cc1Cl,36.5% (active)
18,c1ccc(-c2csc3ncnc(NC4CCCc5ccccc54)c23)cc1 (centres undefined),-4.83%
19,CC1CCc2c(sc3ncnc(OCc4cccc([N+](=O)[O-])c4)c23)C1 (centres undefined),94.8% (active)
20,O=C(Cc1cccc2ccccc12)Nc1nc2ccc(F)cc2s1,55.7% (active)
21,CC(C)(C)c1ccc(/C=C/C(=O)NCCCn2ccnc2)cc1,-4.88%
22,COc1ccc(CCNC(=O)CSc2cn(CCNC(=O)c3ccccc3C)c3ccccc23)cc1OC,13.1%
23,Cc1c(-c2noc(-c3cccc(N(C)C)c3)n2)nnn1Cc1cccc(F)c1,-4.14%
24,COc1ccc(CCNC(=O)c2ccc3ccccc3c2)cc1OC,54.7% (active)
